# Assay results taken from PubChem BioAssay (NCI).
# This is part of a sample that, as a whole, favours compounds with a hit. Of some 83,000 tested, about 20% had one in any assay.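 Compound tested at a single concentration for 48 hours in 96-well plates; a percent growth value below 10 was scored as active.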 Activity calls are given as the source filed them.
# Test system: NCI-H460 lung
# Experiment: NCI-60 one-dose screen, 48 h (100 = growth as untreated, 0 = no growth, -100 = all killed)
# Conditions: 10 µM
row,SMILES,growth
1,CC(C)[N+]1(C)C2CC[C@@H]1CC(OC(=O)C(CO)c1ccccc1)C2 (stereo not given in full),108% (inactive)
2,Cc1c2c[n+](C(C)C)ccc2c(C)c2c1[nH]c1ccccc12,4.39% (active)
3,Cc1ccc(-n2c(C)nn3c(=O)c4c5c(sc4nc23)CN(C)CC5)cc1,109% (inactive)
4,CCCCCCCCCCCCCCCCCC[n+]1ccc2c(C)c3c(c(C)c2c1)c1cc(O)ccc1n3CC,6.93% (active)
5,Cc1c2cnccc2c(C)c2c1c1cc(O)ccc1n2C(C)C,-10% (active)
6,COc1ccc(C(=O)CSc2nc(-c3cc(OC)ccc3OC)cc(-c3ccc(OC)cc3)c2C#N)cc1,127% (inactive)
7,CCn1c2ccc(O)cc2c2c(C)c3c[n+](C)ccc3c(C)c21,7.28% (active)
8,Cc1ccccc1N1C(=O)c2cc(S(N)(=O)=O)c(Cl)cc2NC1C (stereo not given),111% (inactive)
9,N#Cc1c(-c2ccc(Cl)cc2)cc(-c2cc(O)ccc2O)nc1N,5.46% (active)
10,Cn1c2ccccc2c2c3[nH][nH]c(=O)c3c3c4ccccc4[nH]c3c21,-28.2% (active)
11,O=C1c2c(c3c4ccccc4n(CCCCCCN4CCOCC4)c3c3[nH]c4ccccc4c23)C(=O)N1O,72.2% (inactive)
12,Nc1ccccc1NC(=O)c1ccc(CCCC(=O)Nc2ccc(C3CC3N)cc2)cc1 (stereo not given),40.4% (inactive)
13,Nc1nc(-c2cccnc2)nc2c1sc(=S)n2-c1ccccc1,97.2% (inactive)
14,Nc1cc(-c2ccncc2)c[nH]c1=O,110% (inactive)
15,COc1cc2c3c(n([C@H]4CCOC4)c(=O)c2cc1OC)-c1cc2c(cc1C3=O)OCO2,3.66% (active)
